Data from the supplement of paper PMC12669032.
Values without a mark were called inactive.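 Rule for the calls: active = AUC reduced over 20% with Padj below 0.05 in at least 2 of 3 replicates; inactive = otherwise.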

Assays:
Experiment in all cases: growth AUC relative to DMSO control (median of replicates) (fraction); higher = more growth (less inhibition), active = hit call of the paper
Details in all cases: 20 µM; 24 h
Akkermansia muciniphila = tested on: Akkermansia muciniphila
Procedure, shortened: (§1)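 Starting at OD600 0.05, gut bacterial monocultures in mGAM were grown anaerobically at 37 °C with 20 µM compound (1% DMSO) under pierced gas-permeable seals. OD600 was read every hour for 24 h, and the lowest OD of each curve was set to 0. Area under the growth curve was normalised to the plate median of solvent-only wells, or to row and column medians on the industrial chemical plate, and the median of three biological replicates grown on separate days is given.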

Bacteroides caccae = tested on: Bacteroides caccae
Procedure, shortened: as §1

Bacteroides clarus = tested on: Bacteroides clarus
Procedure, shortened: as §1

Bacteroides dorei = tested on: Bacteroides dorei
Procedure, shortened: as §1

Bacteroides stercoris = tested on: Bacteroides stercoris
Procedure, shortened: as §1

[1] = tested on: Bacteroides thetaiotaomicron
Procedure, shortened: as §1

Bacteroides uniformis = tested on: Bacteroides uniformis
Procedure, shortened: as §1

[2] = tested on: Bifidobacterium longum subsp. longum
Procedure, shortened: as §1

Clostridium difficile = tested on: Clostridium difficile
Procedure, shortened: as §1

Collinsella aerofaciens = tested on: Collinsella aerofaciens
Procedure, shortened: as §1

Coprococcus comes = tested on: Coprococcus comes
Procedure, shortened: as §1

Escherichia coli ED1a = tested on: Escherichia coli ED1a
Procedure, shortened: as §1

Escherichia coli IAI1 = tested on: Escherichia coli IAI1
Procedure, shortened: as §1

Eubacterium rectale = tested on: Eubacterium rectale
Procedure, shortened: as §1

[3] = tested on: Fusobacterium nucleatum subsp. animalis
Procedure, shortened: as §1

Lactobacillus gasseri = tested on: Lactobacillus gasseri
Procedure, shortened: as §1

Lactobacillus paracasei = tested on: Lactobacillus paracasei
Procedure, shortened: as §1

Odoribacter splanchnicus = tested on: Odoribacter splanchnicus
Procedure, shortened: as §1

[4] = tested on: Parabacteroides distasonis
Procedure, shortened: as §1

Parabacteroides merdae = tested on: Parabacteroides merdae
Procedure, shortened: as §1

SMILES	growth AUC (Akkermansia muciniphila)	growth AUC (Bacteroides caccae)	growth AUC (Bacteroides clarus)	growth AUC (Bacteroides dorei)	growth AUC (Bacteroides stercoris)	growth AUC [1]	growth AUC (Bacteroides uniformis)	growth AUC [2]	growth AUC (Clostridium difficile)	growth AUC (Collinsella aerofaciens)	growth AUC (Coprococcus comes)	growth AUC (Escherichia coli ED1a)	growth AUC (Escherichia coli IAI1)	growth AUC (Eubacterium rectale)	growth AUC [3]	growth AUC (Lactobacillus gasseri)	growth AUC (Lactobacillus paracasei)	growth AUC (Odoribacter splanchnicus)	growth AUC [4]	growth AUC (Parabacteroides merdae)
CCC/C(=N\OCC)C1=C(O)CC(CC(C)SCC)CC1=O (stereo not given)	0.936	1.01	0.989	1.02	0.974	0.992	1.01	0.85	1.01	1.01	0.986	0.986	0.973	0.937	0.867	0.964	0.978	0.979	0.991	0.988
CC1=C(C(=O)Nc2ccccc2)SCCO1	0.979	1.02	1	0.982	1.21	1.04	0.993	0.956	1	1.03	0.998	1	1.04	1.06	1.09	0.993	1.04	0.985	1	1.01
COC(=O)N(C(=O)N1CO[C@@]2(C(=O)OC)Cc3cc(Cl)ccc3C2=N1)c1ccc(OC(F)(F)F)cc1	0.961	0.952	0.965	0.982	0.965	0.873	0.98	0.83	0.916	0.884	0.857	0.946	0.939	1.09	0.92	0.654	0.896	0.994	0.808	0.901
Cc1cccc(C)c1N(Cn1cccn1)C(=O)CCl	1.02	0.829	0.997	0.974	1.01	0.987	0.969	1.07	1.01	0.952	0.992	0.976	0.952	1.09	1.1	0.928	0.997	1.06	1.01	0.963
COP(=S)(OC)Oc1cc(Cl)c(Cl)cc1Cl	1.09	0.936	1.02	0.947	1.17	1.03	0.939	0.947	1.02	1.04	0.979	1	0.971	0.945	1.06	1	1.02	0.88	0.936	0.983
COC(=O)Nc1cccc(OC(=O)Nc2cccc(C)c2)c1	0.871	0.991	0.983	1.02	0.99	1.01	0.994	1.03	1.02	0.926	1.03	1	0.966	1	0.944	0.933	0.987	1.05	0.976	0.968
CCS(=O)(=O)CCSP(=O)(OC)OC	0.829	1.02	0.962	1	0.979	1.01	0.986	1.01	0.975	1.01	0.975	1.01	0.992	0.935	0.969	1.04	1.03	0.97	1.08	0.988
COc1cc(C)c(C(=O)c2c(OC)ccc(Br)c2C)c(OC)c1OC	1.05	1	0.959	0.992	0.958	0.951	0.91	0.885	1.03	0.956	1.04	1.01	0.971	1.02	1.01	0.709	1.03	1.05	0.528 (active)	1.01
CCS(=O)(=O)c1cccnc1S(=O)(=O)NC(=O)Nc1nc(OC)cc(OC)n1	0.976	1.01	0.983	0.993	0.963	0.981	0.974	0.995	0.942	1	0.968	1	0.999	0.943	0.912	1.01	0.996	0.897	1.02	0.993
O=S(=O)(c1ccc(O)cc1)c1ccc(O)cc1	0.921	0.97	1	1.01	0.977	0.996	0.987	0.949	0.997	0.976	0.974	1.05	1.02	0.972	0.977	0.963	0.953	0.914	0.878	0.974
CC1(C)CN=C(NN=C(/C=C/c2ccc(C(F)(F)F)cc2)/C=C/c2ccc(C(F)(F)F)cc2)NC1	0.911	0.961	0.979	1.03	0.902	1.03	0.991	0.998	0.972	1.09	1	0.992	1.04	1.04	1.06	0.935	0.903	1.04	1.06	0.989
COCCN(C(=O)CCl)c1c(C)cccc1C	0.91	0.969	0.967	1.02	0.967	0.989	0.973	0.851	1	1.02	0.983	1	0.973	0.854	0.939	1.02	0.831	0.965	0.968	0.985
COC(=O)c1ccccc1S(=O)(=O)NC(=O)Nc1nc(C)nc(OC)n1	1.1	1.02	0.982	1.01	0.849	0.995	1.03	1	1.01	0.957	0.975	0.963	0.958	1.05	0.913	0.934	0.933	1.07	0.977	0.962
COCc1c(F)c(F)c(COC(=O)C2C(C=C(C)C)C2(C)C)c(F)c1F (stereo not given)	0.976	0.953	0.943	0.991	1.17	0.98	0.972	1.01	1.02	1.03	0.979	1.01	1.02	0.906	1.04	0.873	0.978	1.05	1.03	1.02
COP(=S)(OC)Oc1ccc(Sc2ccc(OP(=S)(OC)OC)cc2)cc1	0.994	0.986	1.04	0.979	1.08	1.04	0.968	0.94	0.996	0.992	1.03	1.05	1.01	1.01	1.09	1.03	0.973	1.13	1.01	1.05
